# Screens from PubChem BioAssay.
# Only a selection was taken, and hits are over-represented in it overall.
# FBPA Giardia inh: qHTS Assay for Inhibitors of Fructose-1,6-bisphosphate Aldolase from Giardia Lamblia. A8B2U2. purified Giardia FBPA. Potency, µM (top dose mostly 59.6 µM), without a hit: top-dose activity, negative = inhibition, hits mostly inhibitors. 290,000 tested, 0.71% active. AID 2451, 2010; note: potency is the fitted concentration of half-maximal effect; % is set by controls: 0 for no effect and ±100 for the full control effect; nearly all actives have a fitted effect of over 55% in size
# Target sequence (A8B2U2 whole entry, looked up): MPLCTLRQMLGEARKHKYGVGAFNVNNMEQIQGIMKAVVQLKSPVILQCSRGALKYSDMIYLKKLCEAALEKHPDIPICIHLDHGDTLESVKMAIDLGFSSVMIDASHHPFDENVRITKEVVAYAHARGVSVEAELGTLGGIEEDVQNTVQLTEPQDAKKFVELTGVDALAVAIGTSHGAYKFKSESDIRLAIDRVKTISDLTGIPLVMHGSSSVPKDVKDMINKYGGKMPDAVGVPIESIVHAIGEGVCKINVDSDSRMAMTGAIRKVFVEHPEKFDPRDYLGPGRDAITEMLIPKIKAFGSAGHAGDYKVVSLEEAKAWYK
#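 Giardia FBPA (40 nM reagent) was preincubated 10 min at RT with compound (up to 57.5 uM final), then substrate plus GAPDH/TPI/NAD/arsenate coupling system with diaphorase/resazurin was added; resorufin fluorescence (525/598 nm) was read after 20 min.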
# TbPYK inhibitor: qHTS of Trypanosoma Brucei Inhibitors; Potency, µM (top dose mostly 76.8 µM), without a hit: top-dose activity, negative = inhibition, most hits filed as inhibitors; TbPYK enzyme, Kinase-Glo Plus ATP luminescence, 45 min; pyruvate kinase (Trypanosoma brucei), Q57TT1; 410,000 tested, 0.12% active; note: potency is the fitted concentration of half-maximal effect; % is set by controls: 0 for no effect and ±100 for the full control effect; nearly all actives have a fitted effect of over 50% in size
#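 TbPYK + substrate in 50 mM TEA pH 7.2, 100 mM KCl, 10 mM MgCl2, 0.05% BSA, 0.01% Tween-20; cpd pinned; ADP 130 uM final; 45 min RT; Kinase-Glo Plus 10 min; luminescence endpoint.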
# LmPK inhibitor: qHTS Assay for Inhibitors of Leishmania Mexicana Pyruvate Kinase (LmPK) | 290,000 tested, 0.37% active | purified LmPK, Kinase-Glo ATP luminescence, 1 h | Potency, µM (series often up to 57.5 µM), inactives show at the highest dose activity change, negative = inhibition, most hits filed as inhibitors | Q27686; note: potency is the fitted concentration of half-maximal effect; % is set by controls: 0 for no effect and ±100 for the full control effect
#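 Screened at intermediate enzyme activity to detect both inhibitors and activators: LmPK at 0.1 nM, with a 0.5 nM enzyme column as activation reference. PEP 0.5 mM, ADP 0.1 mM; ATP detected by luminescence after 1 h.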
# Shiga inhibitor: A qHTS for Small Molecule Inhibitors of Shiga Toxin. Vero cells, Shiga toxin protein synthesis inhibition reporter. inhibition, % at 38.7 µM. 290,000 tested, 9.2% active; in the data active = inhibition mostly above about 28%, no sharp cut-off; inactive = mostly below about 43%; note: 0% is about no effect
# RE007 growth inh: qHTS Assay for Inhibitors of the HIV-1 protein Vpr; S. pombe RE007 Vpr strain, BacTiter-Glo ATP luminescence, 24 h; Potency, µM (highest dose often 92.2 µM), for the others: at the highest dose activity change, negative = less growth, usual class: inhibitors; 360,000 tested, 0.21% active; active = well fitted falling curve with a large enough effect; inconclusive = small, poorly fitted or top-dose-only effect; inactive = no such curve, though single readings can be large or run the other way; note: potency is the fitted concentration of half-maximal effect; % is set by controls: 0 for no effect and ±100 for the full control effect; nearly all actives have a fitted effect of over 50% in size
#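 Fission yeast RE007 carrying one integrated HIV-1 vpr copy, seeded at OD 0.01 in PMG+AL medium with 23 nL pinned compound. Grown 24 h at 30 degrees; viability read by BacTiter-Glo luminescence after 5 min.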
# Cycloheximide cs: Cycloheximide Counterscreen for Small Molecule Inhibitors of Shiga Toxin; cell reporter, cycloheximide protein synthesis inhibition counterscreen; max response, %; 300,000 tested, 12% active; in the data active = max response mostly above about 13%, no sharp cut-off; inactive = mostly below about 14%; note: read at 38.3 µM for the half of the compounds with a filed dose; 0% is about no effect
# * = called active by the depositor; u = inconclusive; x = no result given; [ ] = dose if it differs, or a comment. Unless noted, calls come from the whole dose curve; as a rule, active = well fitted curve in the direction sought with a large enough effect; inconclusive = small, poorly fitted or top-dose-only effect, or another doubt; inactive = no such curve, though single readings can be large; an effect the other way counts as inactive or inconclusive.
SMILES,FBPA Giardia inh,TbPYK inhibitor,LmPK inhibitor,Shiga inhibitor,RE007 growth inh,Cycloheximide cs
CC(=O)Nc1nc(C)c(-c2csc(Nc3cccc(C(C)=O)c3)n2)s1,-29%,3%,5%,9,-5%,13
O=C(c1cc(C(F)(F)F)cc(C(F)(F)F)c1)N1CCC[C@@]2(CCN(c3ccccc3)C2)C1,0%,-9%,x,x,x,x
Cc1nc(-c2cccs2)sc1C(=O)O,10%,4%,-9%,14,-17%,7
O=C(O)c1cccc(NC(=O)c2ccc3c(c2)C(=O)N(C2CCCCC2)C3=O)c1,4%,-2%,1%,108*,0%,44*
COc1cccc(C2CCCCN2Cc2nc(-c3ccc(C)o3)oc2C)c1 (stereo unspecified),6%,1%,6%,79*,-18%,31*
CCc1nc2c(OCC(=O)C(C)(C)C)cccn2c1N(C)C(=O)CC(C)C,x,0%,x,x,-17%,x
N#C/C(=C\c1ccccc1C(=O)O)c1nc2ccccc2[nH]1,-15%,-17%,0%,49*,-15%,17*
COc1cccc2cc(-c3nc(-c4cccs4)cs3)c(=O)oc12,4%,5%,7%,127*,-5%,37*
COc1ccccc1C(=O)CSc1ccccn1,-3%,3%,-13%,94*,-7%,27*
Cc1nc(C)c(C(=O)N/N=C/c2ccco2)s1,0%,4%,3%,-4,-4%,10
CC(C)OC(=O)CSc1nc(N)c(C#N)cc1C#N,-2%,-3%,1%,42*,-10%,27*
Cc1ccc(-c2nnc(SCC(C)C)n2C)cc1,x,5%,-3%,138*,-14%,34*
CCOc1ccc(NS(=O)(=O)c2ccc(NC(=O)[C@@H]3CCCC[C@@H]3C(=O)O)cc2)cc1,24%,3%,2%,-13,-9%,-5
CCC1OC(=O)C(C)[C@@H](O[C@H]2C[C@@](C)(OC)C(O)C(C)O2)C(C)[C@@H](O[C@@H]2OC(C)CC(N(C)C)C2O)[C@@](C)(O)CC(C)CN(C)C(C)C(O)[C@]1(C)O (stereo partly specified),8%,x,x,x,x,x
Cc1cccc(Nc2nnc(SCC(=O)NCc3cccs3)s2)c1C,3%,10%,7%,42*,x,12
Cc1c2c(nc3c(C(=O)NC4CC4)cnn13)CCCC2,1%,2%,-3%,113*,0%,35*
O=C(Nc1ccc2c3c(cccc13)CC2)c1ccccc1,x,-1%,x,x,-25%,x
O=C(Nc1ccc(Cl)c(Cl)c1)Nc1nccs1,-7%,-2%,-8%,69*,u,34*
Nc1c2c(nc3sc4c(c13)CCCCC4)CCCCC2,0%,1%,-14%,59*,7%,51*
Cc1ccc(NC(=O)c2cc(-c3cccs3)on2)cc1C,0%,-1%,-4%,170*,14%,57*
O=C(CSc1ncccc1-c1nc2ccccc2[nH]1)N1CCc2ccccc21,5%,-11%,2%,26,-3%,85*
CCCCN(CCCNC(=O)CN1N=C(c2ccc(C)cc2)CCC1=O)c1ccccc1,x,1%,x,x,x,x
Cn1nc(C(=O)Nc2cc(F)ccc2F)c2c1-c1ccccc1SC2,x,-3%,x,x,x,x
CCCn1c(CN2CCN(C(=O)OCC)CC2)nc2cc(NC(=O)CC)ccc21,-24%,-6%,5%,12,1%,3
CN(C)c1ccc(NC(=O)CCSc2nc(-c3ccco3)cc(C(F)(F)F)n2)cc1,x,-19%,x,x,x,x
SMILES,FBPA Giardia inh,TbPYK inhibitor,LmPK inhibitor,Shiga inhibitor,RE007 growth inh,Cycloheximide cs
C(=N\Nc1nc(-c2ccccc2)cs1)/c1cccs1,-16%,-15%,-2%,105*,-13%,68*
C[C@@H]1CC2OC(=O)[C@@]3(C)C(=O)CC[C@@](C)(C23)[C@@]1(O)CCc1ccoc1 (stereo partly specified),-2%,-7%,5%,-4,-5%,26*
O=C(COc1ccc(Br)cc1CO)Nc1ccccc1,0%,-12%,-3%,159,-21%,27*
NC1(C(=O)O)CCc2cc(C(=O)O)ccc21 (stereo unspecified),-5%,x,x,x,x,x
Brc1ccc(Nc2nc3ccccc3n3nnnc23)cc1,2%,x,0%,100,x,65*
CCOC(=O)c1ccc(N=C2SC(C(=O)NC)CC(=O)N2Cc2ccc(F)cc2)cc1 (stereo unspecified),3%,3%,6%,12,-18%,7
CCOc1ccc(NC(=O)c2cc(OC)nc3ccccc23)cc1,10%,0%,-2%,2,-5%,-1
NC(=O)C1CCCN(CC(=O)Nc2cc(S(=O)(=O)N3CCOCC3)ccc2N2CCCC2)C1 (stereo unspecified),x,1%,x,x,-10%,x
COc1cccc(NC(=O)CSc2nc(C)cs2)c1,3%,-2%,1%,21,-14%,14
CC(NC(=O)c1ccc(F)cc1Cl)C1CC2CCC1C2 (stereo unspecified),16%,0%,-2%,36,26%,6
CC(C)(C)c1ccc(-c2noc(CCC(=O)Nc3cccc(Cl)c3)n2)cc1,x,0%,x,x,x,x
Cc1cc(NC(=O)CCSc2ccc(Cl)cc2)no1,7%,4%,0%,31,11%,7
Cc1cccc2sc(N3CCN(C(=O)c4ccco4)CC3)nc12,x,-9%,x,x,x,x
COc1cccc(NC(=O)n2ncc3c(C)cccc32)c1,-4%,-22%,-27%,54*,u,32*
N#C/C(=N\Nc1ccc(Cl)cc1)C(=O)c1ccsc1,-13%,3%,-1%,53*,19%,31*
COc1cccc([C@@H]2Oc3ccc(OC)cc3C(=O)[C@H]2OC(=O)NCCOc2ccccc2)c1,-3%,x,x,x,x,x
COc1cccc(NC(=O)c2ccc3c(c2)N(C)CCS3)c1,u,-11%,u,29*,-21%,33*
CCOC(=O)C1CCCN(C(=O)CN2C(=O)c3ccccc3S2(=O)=O)C1 (stereo unspecified),x,0%,x,x,-4%,x
Cc1ccc(NC(=O)C2COc3ccccc3O2)nc1 (stereo unspecified),6%,1%,-6%,56,-8%,40*
COc1ccc(-n2c(Cn3nc(C(F)(F)F)cc3C)n[nH]c2=S)cc1,-20%,3.2µM*,-9%,-10,6%,-5
CC(=O)OCC(=O)[C@]1(O)C(C)CC2C3CCC4=CC(=O)C=C[C@@]4(C)[C@]3(F)C(O)C[C@@]21C (stereo partly specified),10%,x,x,x,x,x
Cc1ccc(S(=O)(=O)N(C)CCCC(=O)N2CCN(c3ccccn3)CC2)cc1,2%,2%,-1%,16,-6%,-2
O=C(/C(C=Nc1ccc(F)cc1)=C(/O)c1ccco1)C(F)(F)F,2%,-5%,-11%,62*,-8%,60*
CC1Cc2cc(S(=O)(=O)CCC(=O)Nc3cccc(F)c3)ccc2N1C(=O)C1CC1 (stereo unspecified),x,-16%,x,x,x,x
COc1ccc(C(=O)NCc2nnc(SCC(=O)Nc3ccccc3)n2-c2ccccc2)cc1,x,1%,x,x,x,x
